The text below walks through data of ChEMBL document CHEMBL3988442, “University of Dundee, Small-Polar-MMV Screening Library” (2021).

Assay [1] concerns the target T1, Aspartate--tRNA(Asp/Asn) ligase (Mycobacterium tuberculosis (strain ATCC 25618 / H37Rv)) (UniProt P9WFW3). Note: in the data most compounds retested in dose-response had high values.
T1 sequence (whole entry): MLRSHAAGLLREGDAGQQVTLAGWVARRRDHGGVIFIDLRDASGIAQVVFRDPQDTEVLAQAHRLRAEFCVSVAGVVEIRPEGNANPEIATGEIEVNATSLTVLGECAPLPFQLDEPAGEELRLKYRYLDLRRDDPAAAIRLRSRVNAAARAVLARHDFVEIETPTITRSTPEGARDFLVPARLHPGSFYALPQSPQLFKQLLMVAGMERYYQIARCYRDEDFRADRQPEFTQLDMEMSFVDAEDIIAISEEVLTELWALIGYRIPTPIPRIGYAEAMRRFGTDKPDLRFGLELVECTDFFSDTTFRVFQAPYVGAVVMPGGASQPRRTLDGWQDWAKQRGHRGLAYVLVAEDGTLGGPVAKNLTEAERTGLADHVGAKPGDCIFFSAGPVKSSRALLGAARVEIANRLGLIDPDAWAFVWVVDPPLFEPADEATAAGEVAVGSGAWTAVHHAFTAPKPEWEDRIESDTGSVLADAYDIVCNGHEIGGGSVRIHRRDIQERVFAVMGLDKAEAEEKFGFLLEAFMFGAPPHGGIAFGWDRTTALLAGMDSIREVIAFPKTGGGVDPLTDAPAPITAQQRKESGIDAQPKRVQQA
Nature of the assay: Assay for Asp RNA synthetase-1 from Mycobacterium tuberculosis. The class given is functional. Also on record: scale not given: direction of the effect not stated beside the values. Conditions: 30 µM.

Assay [2] deals with Shiga toxin 2 (Escherichia coli O157:H7) (UniProt P09385+P09386). Put plainly: E. coli 0.157:H7 Shiga Toxin SOP - stx2 screening assay. Type of assay: functional. More on the design: scale not given: direction of the effect not stated beside the values. The following applies: 30 µM.

On to `CCc1nc(C2CCCN2CC(=O)Nc2nncs2)no1` (stereo not given), for which the Percent Effect in assay [1] was -0.364%; in assay [2] it was 2.9%.
Taken in the same sequence, the figures for `Cn1cnnc1C1CCCN(C(=O)c2ccccc2Cl)C1` (stereo not given) were 1.15% and 22.4%.
For the compound `COCC1Cn2nnc(-c3cnn(C)c3)c2CN1Cc1ccco1` (stereo not given), the Percent Effect was 0.436% in assay [1] and -1.07% in assay [2].
The matching figures for `c1csc(-c2nc(CN3CCn4c(nnc4C4CC4)C3)co2)c1`: -3.42% and 1.36%.
Take `c1ncn(CC2CN(CC3CCCC3)CCO2)n1` (stereo not given): the values for the Percent Effect in assay [1] and in assay [2] were 2.9% and -0.78%, respectively.
As for `Cc1nc2cc(=O)[nH]n2c(C)c1CC(=O)Nc1ccc2ccccc2n1`, the Percent Effect came out at 1.28% in assay [1] and 36.5% in assay [2].
Taken in the same sequence, the figures for `Cc1ccc(N2CCCN(C(=O)c3cc(Cl)c[nH]3)CC2)nn1` were -1.03% and -26.5%.
For the compound `Cc1ccn(-c2ccc(C(=O)N3CCCC(n4ccnc4)C3)cc2)n1` (stereo not given), the Percent Effect is 3.8% in assay [1] and -14.7% in assay [2].
Regarding `COc1cccc(C(=O)N2CCCCC2CNC(N)=O)c1` (stereo not given), the values for the Percent Effect in assay [1] and in assay [2] were 3.2% and 26.9%, respectively.
With `Cn1ccnc1CNC(=O)N1CCCC(Cc2nccn2C)C1` (stereo not given), the Percent Effect in assay [1] is 0.605%; in assay [2], -13.5%.
As for `CNC(=O)[C@H]1C[C@@H]2CN(C(=O)c3cscn3)C[C@@H]2N1S(C)(=O)=O`, the Percent Effect in assay [1] was 2.65%; in assay [2], -4.53%.
For the compound `COC(=O)C1CCN(C(=O)c2ccc(C)c(NS(C)(=O)=O)c2)CC1`, the Percent Effect in assay [1] was -1.09%; in assay [2], -2.45%.
Regarding `CC(C)c1nccn1C1CCCN(C(=O)c2cccc3c2OCO3)C1` (stereo not given), the Percent Effect is 0.582% in assay [1] and -1.21% in assay [2].
Turning to `Cc1cc(C[C@@H]2CCC[C@H]2NCc2ccccc2C(F)(F)F)on1`, the figures for the Percent Effect in assay [1] and in assay [2] were 3.02% and 26%, respectively.
The matching figures for `CCN1CCN(C(=O)C(C)N2CCN(Cc3nccn3C)CC2)CC1` (stereo not given): 0.262% and -3.01%.
As for `Cn1cc(CN2C[C@@H]3COC[C@]3(C(=O)NCc3ccccn3)C2)cn1`, the Percent Effect in assay [1] is 3.06%; in assay [2], -15%.
The matching figures for `Cc1ncccc1NC(=O)C1=NOC2(CCN(Cc3nccs3)C2)C1` (stereo not given): 10.6% and -15.4%.
The matching figures for `CN1N=C(C(=O)N2CCCC(CCc3c(F)cccc3F)C2)CCC1=O` (stereo not given): -2.6% and 9.43%.
The matching figures for `Cc1nn(C)c(N(C)C)c1CNCC(O)COc1ccccc1` (stereo not given): -5.92% and -12%.
As to `CCOc1ccc(C(=O)NS(=O)(=O)c2cncc(Br)c2)cc1OC`, the Percent Effect in assay [1] is -5.81%; in assay [2], -12%.
